Source: PubChem BioAssay (Tox21)
Inconclusive results are not listed. Calls of active or inactive are those of the source. Unless noted, the call rests on the fitted dose curve; in most records, active means well fitted curve in the direction sought with a large enough effect in the repeat runs; inconclusive means weak or mixed curves; inactive means no such curve, though single readings can be large; an effect the other way counts as inactive or inconclusive.

What was measured:
[1] = qHTS assay to identify small molecule antagonists of the sonic hedgehog signaling (Shh) pathway (AID 1259369; calls by dose curve; further: nearly all actives have a fitted effect of over 45% in size)
Procedure, shortened: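 NIH/3T3-derived Gli1-Luc reporter cells plated 4 h, dosed with compound, then stimulated with conditioned medium for 24 h at 37 C. Firefly luciferase luminescence read after 30 min with detection reagent at room temperature.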

[2] = qHTS assay to identify small molecule agonists of the androgen receptor (AR) signaling pathway in the presence of an antagonist - cell viability counter screen (AID 1259379);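 further: MDA-kb2 human breast cancer cells carrying an MMTV luciferase reporter; series mostly up to about 92 µM; nearly all actives have a fitted effect of over 25% in size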
Procedure, shortened: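 MDA-kb2 cells (MMTV-luciferase, AR/GR), 3,000/well, 5 h attachment, then 3.0 µM nilutamide (final) and compounds at 15 concentrations. Viability by CellTiter-Fluor fluorescence after 16 h at 37 °C, 0% CO2, in the reporter wells.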

[3] = qHTS assay to identify small molecule antagonists of the estrogen receptor beta (ER-beta) signaling pathway - cell viability counter screen (AID 1259382);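 further: HEK293T cells carrying ER-beta-UAS-bla reporter stimulated with estradiol; series mostly up to about 92 µM; nearly all actives have a fitted effect of over 55% in size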
Procedure, shortened: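 ER-beta-UAS-bla HEK293T cells in 2% charcoal-stripped FBS medium, treated with compound plus 1 nM 17-beta-estradiol for 16 h at 37C. Viability read by CellTiter-Glo luminescence after 30 min at room temperature in the same wells.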

[4] = target: Estrogen receptor (Homo sapiens) (UniProt P03372); assay: qHTS assay to identify small molecule agonists of the estrogen receptor alpha (ER-alpha) signaling pathway in the presence of an antagonist (AID 1259383; calls by dose curve; further: top concentration of the series differs between compounds; nearly all actives have a fitted effect of over 15% in size)
Procedure, shortened: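 VM7Luc4E2 cells express endogenous full-length ER-alpha with an ERE-luciferase reporter and were hormone-deprived for 5 days. Compounds at 15 concentrations were added with 10.0nM ICI-182,780 for 22hr at 37C. Luminescence was read with ONE-Glo.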

[5] = qHTS assay to identify small molecule agonists of the estrogen receptor alpha (ER-alpha) signaling pathway in the presence of an antagonist - cell viability counter screen (AID 1259386);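 further: series mostly up to about 92 µM; cells exposed to compounds for 22 h at 37 °C before the viability read; nearly all actives have a fitted effect of over 30% in size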
Procedure, shortened: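 Cell viability in VM7Luc4E2 cells (endogenous full-length ER-alpha) measured by CellTiter-Fluor fluorescence in the same wells as the luciferase screen. Cells pre-cultured 5 days in charcoal-stripped serum, then treated 22 h with compounds at 15 concentrations plus 10.0nM ICI-182,780.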

[6] = target: Progesterone receptor (Homo sapiens) (UniProt P06401); assay: qHTS assay to identify small molecule agonists of the progesterone receptor (PR) signaling pathway (AID 1346784; calls by dose curve; further: nearly all actives have a fitted effect of over 30% in size)
Procedure, shortened: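 The screen uses PR-UAS-bla HEK 293T cells in charcoal-stripped serum (2%). Compounds are applied for 16 hr at 37C after a 6 hr pre-incubation, and reporter activity is detected with a FRET beta-lactamase substrate after 2 hr at room temperature.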

[7] = target: Progesterone receptor (Homo sapiens) (UniProt P06401); assay: qHTS assay to identify small molecule antagonists of the progesterone receptor (PR) signaling pathway (AID 1346795; active means well fitted inhibition curve with a large enough effect in the signal ratio in the repeat runs, not every such curve was filed as active; the % refers to the signal ratio)
Procedure, shortened: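 After 6 hr plating at 37C in 2% stripped-serum medium, PR-UAS-bla HEK293T cells got compounds, then 1 nM R5020. Sixteen hours later, LiveBLAzer substrate was applied for 2 hr at room temperature and fluorescence was recorded.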

[8] = qHTS assay to identify small molecule antagonists of the progesterone receptor (PR) signaling pathway - cell viability counter screen (AID 1346798); further: series mostly up to about 92 µM; nearly all actives have a fitted effect of over 50% in size
Procedure, shortened: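 Viability was determined by ATP-based luminescence (CellTiter-Glo) in PR-UAS-bla HEK293T cells cultured in 2% charcoal-stripped serum and incubated 16 hr with compounds under R5020 stimulation.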

[9] = qHTS assay to identify small molecule antagonists of the TGF-beta/Smad signaling pathway - cell viability counter screen (AID 1346824); further: nearly all actives have a fitted effect of over 50% in size
Procedure, shortened: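 SBE-bla HEK 293T cells were plated overnight at 37 C, then given compounds in DMSO plus TGF-beta1 (added as 0.25 ng/mL solution) for 5 hr. After the bla read, CellTiter-Glo was added to the same wells and luminescence read after 30 min at room temperature.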

[10] = qHTS assay to identify small molecule agonists of the TGF-beta/Smad signaling pathway - cell viability counter screen (AID 1346829); further: top concentration of the series differs between compounds; nearly all actives have a fitted effect of over 45% in size
Procedure, shortened: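 Luminescence from CellTiter-Glo, read after a 30 min room-temperature incubation, gives cell viability of SBE-bla HEK 293T cells treated 5 hr with compounds at 37 C.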

[11] = qHTS assay to identify small molecule agonists of the TGF-beta/Smad signaling pathway (AID 1346859; active means well fitted activation curve with a large enough effect in the signal ratio in the repeat runs, not every such curve was filed as active; the % refers to the signal ratio; further: series mostly up to about 77 µM)
Procedure, shortened: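 Dual-wavelength fluorescence (460/530 nm emission) quantified beta-lactamase expression under the Smad binding element in HEK 293T cells following 5 hr compound treatment at 37 C.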

[12] = target: Thyrotropin-releasing hormone receptor (Homo sapiens) (UniProt P34981); assay: qHTS assay to identify small molecule antagonists of the thyrotropin-releasing hormone receptor (TRHR) signaling pathway (AID 1346877; active means well fitted inhibition curve with a large enough effect in the repeat runs, not every such curve was filed as active; further: series mostly up to about 51 µM)
Procedure, shortened: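 TRHR-expressing HEK293 cells loaded with calcium dye for 2 h at 37 C; compounds pre-incubated 5 min at room temperature before TRH challenge at 1 nM final. Intracellular calcium fluorescence read kinetically for 3 min; 15 concentrations in triplicate.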

[13] = target: Thyrotropin-releasing hormone receptor (Homo sapiens) (UniProt P34981); assay: qHTS assay to identify small molecule agonists of the thyrotropin-releasing hormone receptor (TRHR) signaling pathway (AID 1346891; calls by dose curve; further: series mostly up to about 58 µM)
Procedure, shortened: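 Kinetic fluorescence (3 min, 1 s intervals) reported intracellular calcium after compound transfer onto TRHR-Hek293 cells pre-loaded with dye for 2 h at 37 °C.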

[14] = qHTS assay to identify small molecule agonists of the estrogen receptor beta (ER-beta) signaling pathway - cell viability counter screen (AID 1259380); further: nearly all actives have a fitted effect of over 30% in size
Procedure, shortened: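 ER-beta-UAS-bla HEK293T cells in medium with 2% charcoal-stripped FBS, pre-incubated 6 hr, then treated 16 hr at 37C. Cytotoxicity read in the same wells by CellTiter-Glo luminescence after 30 min at room temperature.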

[15] = qHTS assay to identify small molecule agonists or antagonists of the thyroid stimulating hormone receptor (TSHR) signaling pathway - wild type cell line counter screen (AID 1259384; calls by dose curve)
Procedure, shortened: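 Wild-type HEK293 cells were plated 18 h at 37 C/5% CO2, pin-dosed with compound plus Ro20-1724 medium, held 30 min at room temperature, then given cAMP-d2 and anti-cAMP-cryptate; fluorescence was read after 1 h. Fifteen concentrations, triplicate.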

[16] = target: Thyrotropin receptor (Homo sapiens) (UniProt P16473); assay: qHTS assay to identify small molecule antagonists of the thyroid stimulating hormone receptor (TSHR) signaling pathway (AID 1259385; calls by dose curve; further: nearly all actives have a fitted effect of over 20% in size)
Procedure, shortened: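 TSHR-HEK293 cells were plated and held 18 h at 37C/5% CO2, then given compound plus Ro20-1724 and stimulated with TSH at 1.5 ng/mL final. After 30 min at room temperature, cAMP was detected with cAMP-d2/anti-cAMP-cryptate (1 h) by fluorescence.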

[17] = qHTS assay to identify small molecule agonists of the progesterone receptor (PR) signaling pathway - cell viability counter screen (AID 1346799; calls by dose curve; further: nearly all actives have a fitted effect of over 45% in size)
Procedure, shortened: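 Viability was scored by ATP luminescence (CellTiter-Glo, 30 min, room temperature) in the same wells used for the reporter readout, after 16 hr compound exposure of PR-UAS-bla HEK293T cells.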

Measured: Potency

Progesterone receptor (Homo sapiens), sequence (P06401 whole entry, looked up): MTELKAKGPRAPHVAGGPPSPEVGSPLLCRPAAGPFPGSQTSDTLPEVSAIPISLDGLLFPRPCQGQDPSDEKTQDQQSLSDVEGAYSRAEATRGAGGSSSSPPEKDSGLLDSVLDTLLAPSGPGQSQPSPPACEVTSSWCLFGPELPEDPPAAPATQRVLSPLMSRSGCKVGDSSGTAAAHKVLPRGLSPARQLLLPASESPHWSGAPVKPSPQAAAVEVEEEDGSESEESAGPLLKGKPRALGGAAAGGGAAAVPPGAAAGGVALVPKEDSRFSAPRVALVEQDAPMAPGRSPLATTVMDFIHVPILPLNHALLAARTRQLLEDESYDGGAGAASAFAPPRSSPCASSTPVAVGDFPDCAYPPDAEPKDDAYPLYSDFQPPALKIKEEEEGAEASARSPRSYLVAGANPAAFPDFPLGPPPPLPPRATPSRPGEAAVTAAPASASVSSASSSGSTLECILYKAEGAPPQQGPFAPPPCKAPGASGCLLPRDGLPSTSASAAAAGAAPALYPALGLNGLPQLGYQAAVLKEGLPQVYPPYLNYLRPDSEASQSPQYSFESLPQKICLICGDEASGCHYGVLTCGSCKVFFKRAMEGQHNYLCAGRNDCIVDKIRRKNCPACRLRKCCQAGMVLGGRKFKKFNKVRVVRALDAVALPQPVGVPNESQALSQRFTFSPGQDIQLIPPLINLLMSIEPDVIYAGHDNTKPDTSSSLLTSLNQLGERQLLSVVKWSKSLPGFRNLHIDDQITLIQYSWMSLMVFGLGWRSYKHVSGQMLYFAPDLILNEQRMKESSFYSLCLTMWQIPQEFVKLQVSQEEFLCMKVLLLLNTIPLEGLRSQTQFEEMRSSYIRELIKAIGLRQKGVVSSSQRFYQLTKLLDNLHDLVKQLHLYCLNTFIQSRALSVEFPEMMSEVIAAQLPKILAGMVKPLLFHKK
Thyrotropin-releasing hormone receptor (Homo sapiens), sequence (P34981 whole entry, looked up): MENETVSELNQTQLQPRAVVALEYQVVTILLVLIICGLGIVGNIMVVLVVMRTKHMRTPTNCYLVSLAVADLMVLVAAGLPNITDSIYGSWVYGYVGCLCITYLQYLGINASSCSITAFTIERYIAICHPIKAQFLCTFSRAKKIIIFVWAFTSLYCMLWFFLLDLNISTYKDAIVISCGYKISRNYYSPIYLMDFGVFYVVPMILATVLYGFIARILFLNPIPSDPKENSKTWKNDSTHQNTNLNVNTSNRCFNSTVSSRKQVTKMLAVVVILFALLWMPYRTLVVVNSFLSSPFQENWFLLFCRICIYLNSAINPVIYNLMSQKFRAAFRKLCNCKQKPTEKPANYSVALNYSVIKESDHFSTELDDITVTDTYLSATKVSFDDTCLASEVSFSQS
Thyrotropin receptor (Homo sapiens), sequence (P16473 whole entry, looked up): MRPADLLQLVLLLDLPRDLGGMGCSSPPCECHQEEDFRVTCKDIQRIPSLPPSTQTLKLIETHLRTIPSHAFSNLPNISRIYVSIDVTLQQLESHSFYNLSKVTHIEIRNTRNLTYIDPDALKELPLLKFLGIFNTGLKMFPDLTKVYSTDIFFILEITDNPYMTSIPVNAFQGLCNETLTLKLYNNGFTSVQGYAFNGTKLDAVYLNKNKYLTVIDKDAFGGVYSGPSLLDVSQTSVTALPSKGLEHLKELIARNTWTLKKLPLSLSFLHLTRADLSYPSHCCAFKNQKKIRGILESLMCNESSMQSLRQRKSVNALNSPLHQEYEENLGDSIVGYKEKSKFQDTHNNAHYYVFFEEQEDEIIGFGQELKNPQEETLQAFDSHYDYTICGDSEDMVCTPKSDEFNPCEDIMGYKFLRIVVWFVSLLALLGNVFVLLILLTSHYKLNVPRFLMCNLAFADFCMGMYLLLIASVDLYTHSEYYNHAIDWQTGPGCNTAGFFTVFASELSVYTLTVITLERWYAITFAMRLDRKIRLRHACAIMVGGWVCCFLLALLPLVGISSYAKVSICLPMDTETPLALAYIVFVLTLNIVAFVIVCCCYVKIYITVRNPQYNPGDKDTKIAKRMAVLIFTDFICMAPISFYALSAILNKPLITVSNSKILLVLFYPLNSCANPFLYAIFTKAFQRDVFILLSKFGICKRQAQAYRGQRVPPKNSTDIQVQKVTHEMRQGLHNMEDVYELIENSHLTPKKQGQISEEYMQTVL
Estrogen receptor (Homo sapiens), sequence (P03372 whole entry, looked up): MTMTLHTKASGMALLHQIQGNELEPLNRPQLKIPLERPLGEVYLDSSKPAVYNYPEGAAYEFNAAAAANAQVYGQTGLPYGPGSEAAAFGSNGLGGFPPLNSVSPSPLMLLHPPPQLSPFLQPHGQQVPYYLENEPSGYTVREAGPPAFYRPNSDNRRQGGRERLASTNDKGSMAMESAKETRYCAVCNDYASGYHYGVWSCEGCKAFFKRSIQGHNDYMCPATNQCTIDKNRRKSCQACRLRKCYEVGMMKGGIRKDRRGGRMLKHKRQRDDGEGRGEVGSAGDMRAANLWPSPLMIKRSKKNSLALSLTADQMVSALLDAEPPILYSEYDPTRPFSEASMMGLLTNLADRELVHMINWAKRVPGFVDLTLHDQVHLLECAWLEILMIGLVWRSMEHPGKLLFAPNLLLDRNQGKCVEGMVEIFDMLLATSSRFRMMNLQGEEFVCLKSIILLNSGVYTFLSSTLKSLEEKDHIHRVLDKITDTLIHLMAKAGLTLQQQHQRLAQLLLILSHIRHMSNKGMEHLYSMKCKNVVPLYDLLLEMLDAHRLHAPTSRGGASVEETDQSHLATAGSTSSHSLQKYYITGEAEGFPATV

CC(=O)N[C@@H](CC(C)C)C(=O)O
not listed: [14] | [15] | [16] | [17]
inactive: all other assays above

CCCCCCC
not listed: [5] | [7] | [8] | [17]
inactive: all other assays above

COc1nc(C)nc(NC(=O)NS(=O)(=O)c2ccccc2OCCCl)n1
not listed: [7] | [14] | [15] | [16]
inactive: all other assays above

CCCNC(C)C(=O)Nc1c(C)csc1C(=O)OC (configuration not stated)
not listed: [6] | [12] | [13] | [14]
inactive: all other assays above

O=Cc1ccc(F)c(Br)c1
not listed: [8] | [14]
inactive: all other assays above
